15 sequences from the OligoGym collection can be followed below.
Further: reference of the scale not given here.

The first assay concerns the target COBRA1. Description: pooled miR-30 sensor sort-seq; sequence = guide strand. The settings on record: shRNA.
Sequence ATGAGCATCGGGAGGAACCTGG came in with a sensor-assay potency score (higher = more potent) of -1.62.

For TTGGATATGAGACTGGGGCTTT, the sensor-assay potency score (higher = more potent) is -0.217.

In turn, TTGCTGTCCACGAACCGCTCTC yielded a sensor-assay potency score (higher = more potent) of -0.427.

The sequence ATGAGCTCTACCTCCATCTTGG came in with a sensor-assay potency score (higher = more potent) of -0.766.

Take AAACTTAGTGAAGCTTTCGGGA: the sensor-assay potency score (higher = more potent) was -0.764.

As for TACAGCTTCACGTTCTTCCCCA, the sensor-assay potency score (higher = more potent) is 0.123.

On to TGACACTCGCTCCAGCAGCTTG, for which the sensor-assay potency score (higher = more potent) is -1.51.

The sequence TTCTGATCCACATTGAAAGTGT registered a sensor-assay potency score (higher = more potent) of -0.064.

In turn, TTCTTGTTCCTCTGCTTGGTGA came in with a sensor-assay potency score (higher = more potent) of -1.3.

Take TTTTTTCTCCGGAACCTTGGGC: the sensor-assay potency score (higher = more potent) is 0.129.

Sequence TTCTCTGTCTGGAACTGCTCGA came in with a sensor-assay potency score (higher = more potent) of -0.254.

For a further assay, the target named is COG2. Described as above. As to conditions: shRNA.
TTCTGTGGCAATTCTCTCCAAA: the sensor-assay potency score (higher = more potent) was -0.386.

Sequence TTGAACAGCATGAAACTGTAAC returned a sensor-assay potency score (higher = more potent) of -0.748.

In the case of ATCGACATCGAAATCTTCCTTC, the sensor-assay potency score (higher = more potent) was 0.744.

Take TAATCTCTTTACACTAGCCTGT: the sensor-assay potency score (higher = more potent) was -0.36.
